“And” between values parts separate entries of the source, which are not always exact repeats. Equal values may be shown once. Values without a mark were called inactive. Results filed as inconclusive are left out. The source made the active and inactive calls. Unless noted, calls follow the shape of the dose curve; as a rule, active = well fitted curve in the direction sought with a large enough effect in the repeat runs; inconclusive = weak or mixed curves; inactive = no such curve, though single readings can be large; an effect the other way counts as inactive or inconclusive.

T1 sequence (P35557 whole entry, looked up): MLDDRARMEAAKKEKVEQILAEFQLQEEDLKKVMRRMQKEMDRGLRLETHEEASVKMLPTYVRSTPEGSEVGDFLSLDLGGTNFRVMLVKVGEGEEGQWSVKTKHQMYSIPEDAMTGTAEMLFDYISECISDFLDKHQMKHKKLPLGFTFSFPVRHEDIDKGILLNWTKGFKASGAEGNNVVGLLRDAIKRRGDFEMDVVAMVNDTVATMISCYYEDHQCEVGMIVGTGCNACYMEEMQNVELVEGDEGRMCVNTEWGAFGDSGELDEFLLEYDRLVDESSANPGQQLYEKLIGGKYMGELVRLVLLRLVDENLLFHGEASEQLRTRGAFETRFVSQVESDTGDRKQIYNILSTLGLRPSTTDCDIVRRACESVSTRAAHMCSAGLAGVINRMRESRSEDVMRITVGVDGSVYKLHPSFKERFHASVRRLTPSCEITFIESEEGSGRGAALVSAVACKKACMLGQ
T1 sequence (Q14397 whole entry, looked up): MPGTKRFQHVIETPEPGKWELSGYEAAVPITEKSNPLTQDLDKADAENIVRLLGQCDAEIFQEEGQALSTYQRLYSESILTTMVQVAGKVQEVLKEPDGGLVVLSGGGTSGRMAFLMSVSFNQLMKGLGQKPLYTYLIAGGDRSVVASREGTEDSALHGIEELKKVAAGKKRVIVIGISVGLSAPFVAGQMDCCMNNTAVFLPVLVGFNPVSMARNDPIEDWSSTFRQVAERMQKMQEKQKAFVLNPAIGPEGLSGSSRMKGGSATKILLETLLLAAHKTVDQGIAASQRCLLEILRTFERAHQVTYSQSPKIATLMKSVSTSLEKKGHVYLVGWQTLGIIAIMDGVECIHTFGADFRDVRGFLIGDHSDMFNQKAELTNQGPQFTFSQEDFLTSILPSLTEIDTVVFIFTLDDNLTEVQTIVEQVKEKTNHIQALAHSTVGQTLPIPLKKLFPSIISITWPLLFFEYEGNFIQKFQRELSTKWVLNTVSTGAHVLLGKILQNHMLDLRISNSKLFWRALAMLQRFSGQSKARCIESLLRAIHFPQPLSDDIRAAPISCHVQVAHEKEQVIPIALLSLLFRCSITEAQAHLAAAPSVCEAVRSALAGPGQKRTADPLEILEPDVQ

Test system in one test: not listed separately
Kind of test: qHTS for Activators of Parkin Expression: LOPAC Validation Assay (NLuc Reporter) (AID 720572; active = well fitted curve in the direction sought with a large enough effect; an effect the other way counts as inactive or inconclusive;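 also: 0% = DMSO and 100% = positive control compound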). The note with it: Parkin promoter NanoLuc reporter cells, luminescence, percent of positive control, DMSO as zero; series mostly up to 46.1 µM; activation: at the top concentration. The gist of the method:
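Neuronal line stably carrying a FLuc/NLuc coincidence reporter under the Parkin promoter, seeded 24 h, then dosed in 7-point series for 24 h at 37 C. NLuc luminescence read after FLuc; normalized to DMSO and positive control (100%).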
(Quantitative high-throughput screening tests each substance at several concentrations.)
In the case of `O=C(O)CCCc1ccc(N(CCCl)CCCl)cc1`, the “activation” value is -7.53%.

Take `CC(NC(C)(C)C)C(=O)c1cccc(Cl)c1` (stereo not drawn): the “activation” value is 3%.

In the case of `CC(C)N(CCC(C(N)=O)(c1ccccc1)c1ccccn1)C(C)C` (stereo not drawn), the molecule was called inactive.

Test system in another test: not listed separately
Kind of test: qHTS assay for small molecule agonists of the antioxidant response element (ARE) signaling pathway measured by Nrf2-dependant transcriptional activity (AID 720636).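 Also: HepG2 cells with an ARE-driven luciferase reporter; % of control where 0% means no effect.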 The note with it: ARE-luc HepG2, Nrf2 luciferase reporter, 16 h; series mostly up to 92.4 µM; activation: at the top concentration. In outline: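 HepG2 ARE-luc reporter line, 1% dialyzed FBS; 6 hr attachment at 37 C, compound pinned in, 16 hr at 37 C/5% CO2; ONE-Glo, 30 min RT, luminescence read.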
In the case of `O=C(O)CCCc1ccc(N(CCCl)CCCl)cc1`, the “activation” value was -1.23%.

`C[C@]1(O)CC[C@H]2[C@@H]3CCC4=CC(=O)CC[C@]4(C)[C@@]3(F)[C@@H](O)C[C@@]21C`: the “activation” value is -0.142%.

Take `CN1C[C@H](C(=O)N[C@]2(C)O[C@@]3(O)[C@@H]4CCCN4C(=O)[C@H](Cc4ccccc4)N3C2=O)C=C2c3cccc4[nH]cc(c34)C[C@H]21`: the outcome was inactive.

As to `COC(=O)C(c1ccccc1)C1CCCCN1` (stereo not drawn), the molecule was called inactive.

Test system in the next test: not listed separately
Kind of test: qHTS assay for small molecule antagonists of the retinoid-related orphan receptor gamma (ROR-gamma) signaling pathway - cell viability counter screen (AID 720652).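 Also: CHO reporter cells with doxycycline-induced ROR-gamma expression; compound exposure lasted 16 hr before ATP read; % is scaled to controls: 0 for no effect and ±100 for the full control effect.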 The note with it: RORgamma reporter cell line viability counter screen; series mostly up to 92.2 µM; activity change, negative = cytotoxicity: at the top concentration. In outline:
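Cytotoxicity is quantified via intracellular ATP (CellTiter-Glo luminescence) in doxycycline-induced CHO ROR response element-luciferase reporter cells treated with compound for 16 hr at 37 C, 5% CO2.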
Take `C[C@]1(O)CC[C@H]2[C@@H]3CCC4=CC(=O)CC[C@]4(C)[C@@]3(F)[C@@H](O)C[C@@]21C`: the “activity change, negative = cytotoxicity” value was 8.08%.

Consider `CN1C[C@H](C(=O)N[C@]2(C)O[C@@]3(O)[C@@H]4CCCN4C(=O)[C@H](Cc4ccccc4)N3C2=O)C=C2c3cccc4[nH]cc(c34)C[C@H]21`, for which the “activity change, negative = cytotoxicity” value is -16.5%.

With `COC(=O)C(c1ccccc1)C1CCCCN1` (stereo not drawn), the “activity change, negative = cytotoxicity” value is 0.229%.

Test system in another test: not listed separately
Kind of test: qHTS assay for small molecule agonists of the antioxidant response element (ARE) signaling pathway measured by Nrf2-dependant transcriptional activity - cell viability counter screen (AID 720653). Also: % is scaled to controls: 0 for no effect and ±100 for the full control effect. The note with it: ARE-bla HepG2 viability, CellTiter-Glo ATP luminescence, 16 h; active compounds read low. In outline:
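ARE-bla HepG2 cells (2,000/well) rested 5 hrs at 37C/5% CO2, then exposed to compounds in DMSO for 16 hrs. Viability was read in the same wells as intracellular ATP by luminescence, 30 min at room temperature after reagent addition.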
On to `O=C(O)CCCc1ccc(N(CCCl)CCCl)cc1`, for which the max response was -0.747% and 2.01%.

Consider `C[C@]1(O)CC[C@H]2[C@@H]3CCC4=CC(=O)CC[C@]4(C)[C@@]3(F)[C@@H](O)C[C@@]21C`, for which the max response is -5.41%.

Turning to `CN1C[C@H](C(=O)N[C@]2(C)O[C@@]3(O)[C@@H]4CCCN4C(=O)[C@H](Cc4ccccc4)N3C2=O)C=C2c3cccc4[nH]cc(c34)C[C@H]21`, the max response was -19% and -17.1%.

As to `COC(=O)C(c1ccccc1)C1CCCCN1` (stereo not drawn), the max response was 3.62% and -0.896%.

Another test concerns the target T1, Hexokinase-4 (Homo sapiens) + Glucokinase regulatory protein (Homo sapiens) (UniProt P35557+Q14397). Kind of test: qHTS assay for inhibitors of recombinant human GCK-GKRP interaction: Diaphorase-coupled assay (AID 743205; active = well fitted curve in the direction sought with a large enough effect; an effect the other way counts as inactive or inconclusive). The note with it: G6PDH/diaphorase resorufin fluorescence; series mostly up to 57.5 µM; activity change, positive = activation: at the top concentration. The gist of the method:
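GST-GCK (10 nM) with FLAG-GKRP (10 nM), 5 mM glucose and 0.4 mM ATP in pH 7.6 Hepes; compounds preincubated 20 min with substrate. G6PDH/diaphorase coupling converts resazurin to resorufin, read kinetically (ex 525/em 590 nm) for 30 min.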
With `O=C(O)CCCc1ccc(N(CCCl)CCCl)cc1`, the “activity change, positive = activation” value is -13.2%.

In the case of `CC(NC(C)(C)C)C(=O)c1cccc(Cl)c1` (stereo not drawn), the “activity change, positive = activation” value is -1.63%.

For `CC(C)N(CCC(C(N)=O)(c1ccccc1)c1ccccn1)C(C)C` (stereo not drawn), the outcome was inactive.

Another test deals with T1, Hexokinase-4 (Homo sapiens) + Glucokinase regulatory protein (Homo sapiens). Kind of test: qHTS assay for inhibitors of recombinant human GCK-GKRP interaction: ADP-Glo assay (AID 743206; active = well fitted curve in the direction sought with a large enough effect; an effect the other way counts as inactive or inconclusive;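 also: plate controls were DMSO plus enzyme for no effect and no enzyme for full effect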). The note with it: ADP-Glo luminescence, 60 min, 0% = vehicle-only wells with enzyme present; series mostly up to 76.9 µM; activity, positive = activation: at the top concentration. In outline: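 GST-GCK and FLAG-GKRP (15 nM each in the dispensed mix, with 2 uM S6P) react with 0.4 mM ATP and 5 mM glucose (final) in Hepes pH 7.6 for 60 min at room temperature. ADP is measured by ADP-Glo luminescence.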
`O=C(O)CCCc1ccc(N(CCCl)CCCl)cc1`: the “activity, positive = activation” value was -0.135%.

For the molecule `CC(NC(C)(C)C)C(=O)c1cccc(Cl)c1` (stereo not drawn), the “activity, positive = activation” value was 2.8%.

`CC(C)N(CCC(C(N)=O)(c1ccccc1)c1ccccn1)C(C)C` (stereo not drawn): the outcome was inactive.

The next test has the same target. Kind of test: qHTS assay for inhibitors of recombinant human GCK-GKRP interaction: HTRF assay (AID 743207; active = well fitted curve in the direction sought with a large enough effect; an effect the other way counts as inactive or inconclusive;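 also: 0% = DMSO with GCK present and -100% = DMSO wells lacking GCK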). The note with it: recombinant GCK-GKRP HTRF binding, 60 min; series mostly up to 57.5 µM; activity change, negative = inhibition: at the top concentration. In outline:
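GST-GCK and FLAG-GKRP (5 nM each) were combined with 2 uM S6P in pH 7.1 Hepes/MgCl2/KCl/DTT buffer, then compound and anti-FLAG XL665/anti-GST K antibodies were added. After 60 min at room temperature, HTRF 665/615 nm emission was read.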
For the molecule `O=C(O)CCCc1ccc(N(CCCl)CCCl)cc1`, the “activity change, negative = inhibition” value was 19.7%.

Take `CC(NC(C)(C)C)C(=O)c1cccc(Cl)c1` (stereo not drawn): the “activity change, negative = inhibition” value was -5.68%.

`CC(C)N(CCC(C(N)=O)(c1ccccc1)c1ccccn1)C(C)C` (stereo not drawn): the outcome was inactive.

These data come from PubChem BioAssay (NCATS).
